{"source": "PubChem BioAssay (NCATS)", "note": "Results filed as inconclusive are left out. A call without a number means that no potency is given here. Activity calls are given as the source filed them. Calls follow the shape of the dose curve; as a rule, active = well fitted cell-killing curve with a large enough effect; inconclusive = small, poorly fitted or top-dose-only effect; inactive = flat fitted curve, though single readings scatter. Numbered stars: 1 amine (or outer) side, 2 acyl side, 3 side chain; on linkers, the order of the positions; unused ones are H or OH. Bridge positions count the residues as written; N and C are the ends. Square brackets hold non-standard residues; d marks the D form. Peptide text beside a SMILES is read from it. I, II: the chains in the order shown. Actinocin(9to1) = Cc1c2oc3c(C)ccc(C(=O)[*:1])c3nc-2c(C(=O)[*:2])c(N)c1=O; NMeV = CN[CH](C(=O)O)C(C)C; Sar = CNCC(=O)O", "data": [{"test": "Quantitative highthroughput screen to assess conditional lethalithy of P12 Ichikawa cells grown in Human Plasma-Like Medium with dialyzed fetal bovine serum (HPLM+ds) (AID 1963879); also: nearly all actives have a fitted effect of over 35% in size; also: potency is read from the fitted curve at half-maximal effect", "conditions": "ATP luminescence, 48 h; Potency: viability; series mostly up to 45.8 µM", "source_text": "Assay Provider: Jason Cantor Ph.D.\nDepartment of Biochemistry\nUniversity of Wisconsin-Madison, Madison, WI, USA\nChemical screening studies have identified drug sensitivities across hundreds of cancer cell lines but most putative therapeutics fail to translate. Discovery and development of drug candidates in models that more accurately reflect nutrient levels in human blood is a major challenge. Here we performed high-throughput screens in conventional versus Human Plasma-Like Medium (HPLM) to identify compounds that were \"missed\" when screening using the artificial culture condition. Sets of conditional anticancer compounds spanned phases of clinical development and included non-oncology drugs were assessed. […] We also traced conditional phenotypes for several chemotherapeutics to availability of HPLM-specific metabolites and confirmed others for compounds whose reported targets are encoded by nonessential genes. Our findings establish generalizable strategies for exploiting conditional lethality in HPLM to reveal therapeutic candidates and mechanisms of action in cancer cells.\nDescribed herein are the results of each viability screens against three cell lines: NOMO1 (an acute myeloid leukemia cell line); P12-Ichikawa (a T-cell acute lymphoblastic leukemia); and SEM (a B-cell ALL). Each assay was screened using 3 different cell culture media: homemade human plasma-Like medium with 10% dialyzed fetal bovine serum (HPLM+ds); RPMI1640 with 10% untreated FBS and 5mM glucose (RPMI+s); and RPMI1640 with 10% dialyzed fetal bovine serum and 5 mM glucose (RPMI+ds).\nPROTOCOL TABLE (as described by Inglese J, Shamu CE and Guy RK. 2007)\nSEQUENCE No. (e.g., 1, 2, 3, etc.); […] (e.g., Cells, Incubation, Reagent, etc.); VALUE and DESCRIPTION.\n1; Cells; 5 uL; white, solid bottom 1536-well Greiner assay plate.\n2; Compounds; 23 nL; Kalypsis pin tool (Wako USA) equipped with a 1536-well pin head to transfer to the assay plates.\n3; Incubation; 48 hours; 37C incubation.\n4; Reagent; 3 uL; CellTiter Glo (Promega).\n5; Incubation; 5 min, room temperature\n6; Detection; Luminescence, Viewlux PerkinElmer.\nNOTES (numbers refer to Sequence numbers above)\n1. Briefly, 5 ul of cell reagent was dispensed using a Multidrop Combi Dispenser. The NOMO1 and SEM cells were plated at 500 cells/well and the P12-Ichikawa line at 1000 cells/well.\n2. After seeding the cells, 23 nL of MIPE 4.1 library compounds (in DMSO) were added to each plate using a Kalypsys 1536 Pintool dispenser. Bortezomib at final concentration of […] and DMSO were added to each plate as positive and negative controls respectively. For each screen, MIPE 4.1 compounds were added over an eleven-point concentration range […] in 3-fold dilutions.\n3. Each plate was covered with a stainless steel gasketed lid to prevent evaporation and incubated for 48 hour at 37C, 95% relative humidity, and 5% CO2.\n4-5. Three microliter CellTilter-GloTM luminescent substrate mix (Promega) reagent was added to the assay plate and incubated at room temperature for 5 min.\n6. The luminescence signal was measured using a ViewLux (PerkinElmer) multiplate reader with a 2 second exposure time per plate. Data for each compound were normalized as percent viability such that measurements for DMSO and the empty well controls in each plate were defined as 100% and 0%, respectively.", "values": [{"smiles": "CN1C(C(=O)Nc2ccccn2)=C(O)c2ccccc2S1(=O)=O", "Potency": "11800 nM (active)"}, {"smiles": "Cn1cc(-c2[nH]c3cc(NC(=O)[C@H](N)C4CCCCC4)cc4c3c2C=NNC4=O)cn1", "Potency": "16600 nM (active)"}, {"smiles": "COc1cc(C=CC(=O)O)ccc1O", "Potency": "inactive"}, {"smiles": "C[C@@H]1CC=CC=CC=CC=C[C@@H](O[C@@H]2O[C@H](C)[C@@H](O)[C@H](N)[C@H]2O)C[C@@H]2O[C@](O)(C[C@@H](O)C[C@@H]3O[C@@H]3C=CC(=O)O1)C[C@H](O)[C@@H]2C(=O)O", "Potency": "inactive"}, {"smiles": "C[N+](C)(C)CC(=O)O", "Potency": "inactive"}, {"smiles": "CN1CCN(c2ccc(C(=O)Nc3n[nH]c4ccc(Cc5cc(F)cc(F)c5)cc34)c(NC3CCOCC3)c2)CC1", "Potency": "23400 nM (active)"}, {"smiles": "CC(C)OC(=O)[C@H](C)N[P@](=O)(OC[C@H]1O[C@@H](n2ccc(=O)[nH]c2=O)[C@](C)(F)[C@H]1O)Oc1ccccc1", "Potency": "1320 nM (active)"}, {"smiles": "Cc1cc(CN2CCN(c3c(Br)cnc4nc(-c5ccc(N6CCN(C)CC6)cc5)[nH]c34)CC2)no1", "Potency": "1050 nM (active)"}, {"smiles": "O=S(=O)(O)CCSSCCS(=O)(=O)O", "Potency": "inactive"}, {"smiles": "Cc1cc2cc3c(C)cc(=O)oc3c(C)c2o1", "Potency": "inactive"}, {"smiles": "O=C(C1CC1)N1CC[C@@H](Cc2n[nH]c(=O)n2-c2ccc(-c3ccc4occc4c3)cc2)C1", "Potency": "inactive"}, {"smiles": "Cc1csc(NC(=O)c2sc3nc4c(c(C(F)(F)F)c3c2N)CCC4)n1", "Potency": "inactive"}, {"smiles": "C[C@@H](Oc1cc(-n2cnc3ccc(CN4CCN(C)CC4)cc32)sc1C(N)=O)c1ccccc1C(F)(F)F", "Potency": "29.6 nM (active)"}, {"smiles": "NC(=O)c1ncn([C@@H]2O[C@H](CO)[C@@H](O)[C@@H]2O)c1N", "Potency": "inactive"}, {"smiles": "CC(C)C[C@H](NC(=O)[C@H](CCc1ccccc1)NC(=O)CN1CCOCC1)C(=O)N[C@@H](Cc1ccccc1)C(=O)N[C@@H](CC(C)C)C(=O)[C@@]1(C)CO1", "Potency": "33.2 nM (active)"}, {"smiles": "CCC(=C(c1ccccc1)c1ccc(OCCN(C)C)cc1)c1ccccc1", "Potency": "inactive"}, {"smiles": "O=C(O)CCCc1c[nH]c2ccccc12", "Potency": "inactive"}, {"smiles": "Nc1cccc2c1CN(C1CCC(=O)NC1=O)C2=O", "note": "(stereo not given)", "Potency": "inactive"}, {"smiles": "COC(=O)N[C@H](C(=O)N1CCC[C@@H]1c1ncc(-c2ccc(-c3ccc(-c4cnc([C@@H]5CCCN5C(=O)[C@@H](NC(=O)OC)C(C)C)[nH]4)cc3)cc2)[nH]1)C(C)C", "Potency": "inactive"}, {"smiles": "O=C(O)CCNc1cc(N2CCc3ccccc3CC2)nc(-c2ccccn2)n1", "Potency": "inactive"}, {"smiles": "COC(=O)c1ccc2c(C(=Nc3ccc(N(C)C(=O)CN4CCN(C)CC4)cc3)c3ccccc3)c(O)[nH]c2c1", "Potency": "inactive"}, {"smiles": "C[C@H]1C[C@H]2[C@@H]3CCC4=CC(=O)C=C[C@]4(C)[C@@H]3C(=O)C[C@]2(C)[C@@]1(O)C(=O)CO", "Potency": "inactive"}, {"smiles": "COc1ccc(S(=O)(=O)Nc2cccnc2Nc2ccc(O)cc2)cc1", "Potency": "3320 nM (active)"}, {"smiles": "CC1(C)CC(=O)c2c(C(F)(F)F)nn(-c3ccc(C(N)=O)c(NC4CCC(O)CC4)c3)c2C1", "note": "(stereo not given)", "Potency": "235 nM (active)"}, {"smiles": "CC(C)[C@H](CO)Nc1nc(Nc2cccc(Cl)c2)c2ncn(C(C)C)c2n1", "Potency": "4180 nM (active)"}, {"smiles": "CC(N)C12CC3CC(CC(C3)C1)C2", "note": "(stereo not given)", "Potency": "26400 nM (active)"}, {"smiles": "O=C(O)CSCC(=O)NC1CCSC1=O", "note": "(stereo not given)", "Potency": "inactive"}, {"smiles": "CCOc1cc(CC(=O)N[C@@H](CC(C)C)c2ccccc2N2CCCCC2)ccc1C(=O)O", "Potency": "2350 nM (active)"}, {"smiles": "COc1cc(OC)c(NC(=O)Nc2cc(C)on2)cc1Cl", "Potency": "inactive"}, {"smiles": "NC(N)=Nc1nc(CSCCC(N)=NS(N)(=O)=O)cs1", "Potency": "inactive"}, {"smiles": "COc1cc(C(C)C)c(Oc2cnc(NC(CO)CO)nc2N)cc1I", "Potency": "inactive"}, {"smiles": "NC(=O)c1ccc2nc(-c3ccc(Oc4ccc(Cl)cc4)cc3)[nH]c2c1", "Potency": "inactive"}, {"smiles": "COc1ccnc(CS(=O)c2nc3ccc(OC(F)F)cc3[nH]2)c1OC", "note": "(stereo not given)", "Potency": "inactive"}, {"smiles": "CN1CCN(c2c(F)cc3c(=O)c(C(=O)O)cn(CCF)c3c2F)CC1", "Potency": "inactive"}, {"smiles": "COc1cc(N2CCC(N(C)C)CC2)ccc1Nc1ncc(Cl)c(Nc2ccccc2P(C)(C)=O)n1", "Potency": "933 nM (active)"}, {"smiles": "OC[C@H]1O[C@@H](Oc2ccc(O)cc2)[C@H](O)[C@@H](O)[C@H]1O", "Potency": "inactive"}, {"smiles": "C=C1C(=CC=C2CCC[C@]3(C)[C@@H]([C@H](C)CCCC(C)(C)O)CC[C@@H]23)C[C@@H](O)C[C@@H]1O", "Potency": "inactive"}, {"smiles": "C[C@@H](N)C1CCC(C(=O)Nc2ccncc2)CC1", "note": "(stereo not given in full)", "Potency": "inactive"}, {"smiles": "Cc1c2oc3c(C)ccc(C(=O)NC4C(=O)NC(C(C)C)C(=O)N5CCCC5C(=O)N(C)CC(=O)N(C)C(C(C)C)C(=O)OC4C)c3nc-2c(C(=O)NC2C(=O)NC(C(C)C)C(=O)N3CCCC3C(=O)N(C)CC(=O)N(C)C(C(C)C)C(=O)OC2C)c(N)c1=O", "note": "(stereo not given) (I: TVP[Sar][NMeV] / II: TVP[Sar][NMeV]; ester I:1-I:C, II:1-II:C; linker I:N-II:N via Actinocin(9to1); configuration not given here)", "Potency": "inactive"}, {"smiles": "COC(=O)[C@@H]1[C@H]2C[C@@H]3c4[nH]c5ccccc5c4CCN3C[C@@H]2CC[C@@H]1O", "Potency": "2960 nM (active)"}]}]}
